The whole screen tested about 91,000 compounds, of which about 160 (0.18%) were called active. The sample holds actives, similar compounds and a random draw of the others, so the mix is not that of the screen. A number with no mark means an inactive call.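 How the source made its calls: active means inhibition above the batch mean plus 3 SD and confirmed as a hit by visual image inspection (cut at about 30% in these data, passing the limit was not always enough); inconclusive means above the inhibition threshold but rejected on visual inspection; inactive means the rest.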

This assay is described as follows: modifiers of F-actin cytoskeleton organization, primary screen, imaging, HUVEC, phalloidin staining, high-content imaging (AID 836). The settings on record: HUVEC TNFa F-actin phalloidin imaging, at 2 µM, stronger effect = higher value.
As a reminder, the inhibition is the change of the read-out against control, counted positive when it falls. With `O=C(Nc1ccccc1Cl)O/N=C(/c1ccccc1)c1ccccn1`, the inhibition is -5.5%.

Take `Cc1nn(Cc2ccccc2Cl)c(C)c1NC(=O)Cn1nc([N+](=O)[O-])c(Cl)c1C`: the inhibition was -13.3%. With `CC1=NN(C(=O)Cc2ccc(C)cc2)C(O)(c2cccnc2)C1` (centres undefined) the figure was 5.3%; with `CCC(=O)OCc1c(C(F)(F)F)nn(C)c1Oc1cccc(C(F)(F)F)c1`, -4%. With `Cc1n[nH]c(=O)n1-c1ccc(Oc2ccccc2)cc1` the figure was 22.6%; with `Cc1ccccc1OCc1nnc(SCC(=O)N2c3ccccc3Sc3ccc(Cl)cc32)o1`, -79.4%. As for `O=C(COc1ccc(Br)cc1F)NC1CCN(Cc2ccccc2)CC1`, the inhibition was -0.2%. With `CCOc1ccc(-c2c(C)n([O-])c3c([n+]2=O)CCCC3)cc1` the figure was -18.2%. For `CCOC(=O)c1nn(-c2cccc(C)c2)cc1C(=O)c1ccccc1` the value was 5.4%. For `COc1ccc(CCNC(=O)CSc2nnc(-c3cccc(F)c3)o2)cc1OC` the value was 2.3%. On to `O=C1c2cccc3cc(Br)cc(c23)C(=O)N1Nc1ccccc1`, for which the inhibition was -0.3%.

For the molecule `Nc1c(-c2cccc(Cl)c2)cnn1-c1cccc([N+](=O)[O-])c1`, the inhibition was 14.9%.

Regarding `Cc1cccc(NC(=O)c2ccc(OCC(=O)NCc3ccccc3)cc2)c1C`, the inhibition was 4.9%. With `CCC1(C)Cc2c(sc3nc4n(c(=O)c23)CCCS4)CO1` (centres undefined) the figure was -10.6%. For `COc1ccccc1C(=O)NN1C(=O)C2C3C=CC(O3)C2C1=O` (centres undefined) the value was -1%; for `Cc1cc(OC(=O)c2ccc(Cl)cc2)cc(=O)n1C`, 2.4%.

On to `Cc1cccc(CSc2nnc(NC(=O)CSc3nnc(C)s3)s2)c1`, for which the inhibition is -21.1%. With `COC(=O)Nc1sc2nc(C)cc(C)c2c1-n1cccc1` the figure was -0.5%. For `CC(C)CC(=O)N1CCC(O)(CS(=O)(=O)Cc2ccccc2)CC1` the value was 34.4%. As to `c1ccc2c(C[n+]3csc4ccccc43)cccc2c1`, the inhibition is 1.4%. With `COc1ccccc1NC(=O)[C@H](COCc1ccccc1)NC(=O)OC(C)(C)C` the figure was -9.9%; with `O=C(CCc1ccc(S(=O)(=O)NC2CCCCC2)cc1)NCc1ccccc1`, -16.8%. Regarding `CSc1ccc(C#N)cc1NC(=O)c1cccc(Cl)c1`, the inhibition was 3.3%. With `O=C1c2oc3ccccc3c(=O)c2C(c2cccc(O)c2)N1c1ccccn1` (centres undefined) the figure was -31.1%. For the molecule `Cc1ccc(-c2nc(C)sc2CC(=O)O)cc1`, the inhibition was 7.2%.

As to `CC1Cc2ccccc2N1CC(=O)Nc1ccc2c(c1)OC(F)(F)O2` (centres undefined), the inhibition is -0.7%.

As to `COc1cc(/C=N\NC(=O)C2C(=O)NCC2c2ccccc2)cc(OC)c1O` (centres undefined), the inhibition is 2%. With `CCN(CC)C(=O)CSC1c2ccccc2C(=O)N1c1ccccc1` (centres undefined) the figure was -35.9%; with `CSc1ccccc1-c1nnc(-c2ccc(Cl)cc2)o1`, -9.7%.

As for `CN1OC(COC(=O)c2ccc(Cl)cc2)CC1c1ccccc1` (centres undefined), the inhibition was 6.5%. For `CC(C)c1ccc(NC(=O)CCN2C(=O)c3ccc([N+](=O)[O-])cc3C2=O)cc1` the value was -2%.

As to `CC(C)(C)c1cc2cccnc2n1Cc1ccccc1`, the inhibition was -13.7%.

With `O=C(/C=C/Nc1ccccc1OC(F)(F)F)C(F)(F)F`, the inhibition was 6.2%. Take `O=C(NC1CCc2ccccc21)C12CN(Cc3ccccc3)CC1C(c1cccc([N+](=O)[O-])c1)=NO2` (centres undefined): the inhibition was 11.9%.

Turning to `O=C(/C=C/c1cc2c(cc1Br)OCO2)NCc1ccc(Cl)cc1`, the inhibition was 7.8%. As to `COCCN1C(=O)c2oc3c(C)cc(C)cc3c(=O)c2C1c1cccc(O)c1` (centres undefined), the inhibition was 53.6% (active). On to `CCC(C)n1c(-c2cc(OC)c(OC)c(OC)c2)nc2nc3ccccc3nc21` (centres undefined), for which the inhibition was -3.2%. Take `Cc1ccc2nc(Nc3ccccc3O)nc(-c3ccccc3)c2c1`: the inhibition is -0.7%. With `CCCSc1nsc(N)n1` the figure was 8.5%. For `CCCc1ccc(-c2c(C)sc(NC(=O)c3ccnn3C)c2C#N)cc1` the value was 10%; for `COc1ccc(/C=N/Nc2nc3ccccc3c(=O)[nH]2)cc1`, 0.1%. For `O=C(Nc1cc(C(F)(F)F)ccc1Cl)c1cc2nc3c(c(C(F)(F)F)n2n1)CCCC3` the value was 0.6%; for `CC(C)NC(=O)NC(=O)COC(=O)c1ccc(NC(=O)CC#N)cc1`, 2%. Take `CC(C)c1ccc(/C=C/C(=O)NNC(=O)c2cccnc2)cc1`: the inhibition is 1.1%. `COc1ccc(CCN(C(=O)COc2ccccc2)c2nc(-c3ccccc3)cs2)cc1OC`: the inhibition was -22.5%. With `CCNC(=S)Nc1cccc(Cl)c1C` the figure was 11.2%; with `O=C(CSCc1c(Cl)cccc1Cl)NN1C(=O)c2ccccc2C1=O`, 11.9%. On to `Cc1cc(C)c2c3c(sc2n1)C(c1ccccc1)C(C#N)=C(N)O3` (centres undefined), for which the inhibition was 7.5%.

As for `CCCCNC(=O)CCn1c(=S)[nH]c2cc3c(cc2c1=O)OCO3`, the inhibition was -16.1%.

As for `COc1ccc(Cl)cc1NC(=O)CN(C)C(=O)CNC(=O)C12CC3CC(CC(C3)C1)C2`, the inhibition is 16%.

Consider `CCOC(=O)CSc1ncc(-c2cccc(Cl)c2)cn1`, for which the inhibition was -17.9%. For the molecule `O=C1CN(c2nc(-c3ccccc3)c3cc(Br)ccc3n2)c2ccccc2N1`, the inhibition is -17.8%. For `CC(=O)NNc1cc(=O)c2c(=O)n(C)c(=O)n(C)c2[nH]1` the value was -8.3%. For `O=C(Cc1ccccc1)N/N=C/c1ccc(Cl)cc1Cl`, the inhibition was 0.1%. With `Cc1ccc(NC(=S)Nc2ncccc2C)c(C)c1` the figure was -17.2%. For `CCCCOC(=O)NCN1C(=O)C2C3C=CC(C3)C2C1=O` (centres undefined), the inhibition was 11.5%. For `Cn1c2c(c(=O)n(C)c1=O)[C@@H]1c3c(ccc4ccccc34)OC[C@@H]1CO2` the value was 8.1%; for `Cc1ccc(-c2csc(N(Cc3ccco3)C(=O)c3cccs3)n2)cc1`, 5.4%; for `CCC(=O)NC(NCC1CCCO1)C(Cl)(Cl)Cl` (centres undefined), -23.7%.

These data come from PubChem BioAssay AID836 (Columbia University Molecular Screening Center, 2007).
